# High-throughput results: PubChem, several laboratories
# Sampled rows, rich in hits. Any-hit rate of the full collection: about 4.5%.
# PrPC TRFRET – inhibitors of human cell surface prion protein PrPC, primary screen, cell-based, TR-FRET | actives 0.43% (n = 370,000) | Major prion protein (Homo sapiens), P04156 | inhibition, % at 13.8 µM | TR-FRET read-out; in the data active means inhibition above about 24%; further: 0% = median of the test wells and 100% = reference compound wells
# Mtb FBA inh – Mtb FBA enzyme inhibitors, primary screen, biochemical, fluorescence, strain H37Rv; inhibition, % at 1 µM; AID 588726, 2011; purified M. tuberculosis FBA, fluorescence read-out; actives 2.3% (n = 360,000); Fructose-bisphosphate aldolase (Mycobacterium tuberculosis (strain ATCC 25618 / H37Rv)), …;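 further: 0% = vehicle and 100% = reference inhibitor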
# Target sequence (P9WQA3 whole entry, looked up): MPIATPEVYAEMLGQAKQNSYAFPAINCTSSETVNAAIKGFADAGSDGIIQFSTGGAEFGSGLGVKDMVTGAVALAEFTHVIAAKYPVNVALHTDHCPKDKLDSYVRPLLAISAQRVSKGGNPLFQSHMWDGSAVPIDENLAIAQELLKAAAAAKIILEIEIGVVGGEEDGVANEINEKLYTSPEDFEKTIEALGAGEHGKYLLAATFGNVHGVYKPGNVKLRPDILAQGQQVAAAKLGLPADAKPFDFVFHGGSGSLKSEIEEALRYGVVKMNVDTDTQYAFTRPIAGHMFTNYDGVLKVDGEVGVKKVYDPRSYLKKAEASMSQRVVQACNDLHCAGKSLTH
# PfHsp40 yeast – rescue of yeast from PfHsp40 toxicity, primary screen, S. cerevisiae, ATP luminescence; S. cerevisiae expressing PfHsp40, growth rescue; growth rescue, % at 12.5 µM; actives 0.68% (n = 340,000); AID 504582, 2011; in the data active means growth rescue above about 28%, passing the limit was not always enough;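 further: yeast W303a lacking pdr1 and pdr3 grown in galactose medium; growth measured after three days at 30 °C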
# PrP UTR inh – inhibition of PrP 5' UTR reporter expression. cell-based PrP 5' UTR mRNA reporter, plate reader. inhibition, % (no concentration beside the values). actives 0.35% (n = 340,000); in the data active means inhibition above about 52%; further: 0 = median of the neutral control wells
# BJeLR viability – MLPCN primary cell-based screen for lethality selective to Ras in HRASV12 cells. BJeLR (HRASV12) viability, CellTiter-Glo ATP luminescence, 48 h. inhibition, % (no concentration beside the values). actives 0.17% (n = 300,000). AID 1554, 2009; in the data active means inhibition above about 50%
# GDH-TPI counter-1 – GDH-TPI coupling enzyme inhibitors, primary screen, artefact control for M. tuberculosis FBA inhibitor project, biochemical, absorbance, full deck. AID 588335, 2011. inhibition, % at 4.8 µM. actives 1.2% (n = 360,000). GDH-TPI coupled enzyme counterscreen, NADH absorbance; in the data active means inhibition above about 30%;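 further: 0% = DMSO wells and 100% = wells lacking the enzyme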
# Mtb FBA inh conf – M. tuberculosis aldolase blockers, biochemical, fluorescence, strain H37Rv, confirmation; shares compounds with Mtb FBA inh; purified M. tuberculosis FBA, fluorescence read-out; actives 78% (n = 5,600); inhibition, % at 1 µM;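 further: 0% = vehicle wells and 100% = reference inhibitor wells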
# GDH-TPI counter-2 – GDH-TPI coupling enzyme inhibitors, artefact control for M. tuberculosis FBA inhibitor project, biochemical, fluorescence, high throughput | shares compounds with Mtb FBA inh | GDH-TPI coupled enzyme counterscreen | inhibition, % at 1 µM | actives 81% (n = 5,600); in the data active means inhibition above about 10%
# * = called active by the depositor; ? = inconclusive; nt = no result shown; + = active, no number. Unless noted, no stated cut-off is given here; in the data, active means inhibition above about 27%; inactive means the rest.
SMILES,PrPC TRFRET,Mtb FBA inh,PfHsp40 yeast,PrP UTR inh,BJeLR viability,GDH-TPI counter-1,Mtb FBA inh conf,GDH-TPI counter-2
COc1cc2c3nnc(-c4ccccc4)c-3cn(Cc3ccc(F)cc3)c2cc1OC,-11,32*,0,-13,2,13,127*,94*
CCN(CC)C(=O)CSc1nc(C)cc(C)c1C#N,-2,1,-2,-24,6,7,nt,nt
CC(C)N1CCN(C2CSCCSC2)CC1CCO (stereo not given),3,52*,-1,-12,5,12,+,+
CC(=O)OC(C(=O)NCc1ccc2c(c1)OCO2)c1ccccc1Cl (stereo not given),4,105*,0,-13,-6,4,120*,92*
CC1CCCCC1N(C(=O)c1cc(C2CC2)on1)C1CCCCCC1 (stereo not given),-11,nt,nt,nt,nt,nt,nt,nt
Cc1cc(C)c2ccc(=O)n(CC(=O)N/N=C/c3ccccc3Cl)c2n1,10,1,0,-13,0,2,nt,nt
Cc1cccc(Cn2nc(C)cc2NC(=O)CCCn2ccc([N+](=O)[O-])n2)c1,-3,-4,-2,-17,-1,-2,nt,nt
CSCC[C@H](NC(=O)Cc1c(C)c2cc3c(C)c(C)oc3cc2oc1=O)C(=O)N[C@@H](C(=O)O)c1ccccc1,-1,21,nt,nt,nt,10,nt,nt
Cc1oc2c(C)c3oc(=O)c4c(c3cc2c1C)CCCC4,-1,1,21,-3,-2,8,nt,nt
C[C@@H]1CCCCO[C@H](CN(C)S(=O)(=O)c2cn(C)cn2)[C@@H](C)CN([C@H](C)CO)C(=O)c2cc(NC(=O)CCCN(C)C)ccc2O1,-7,nt,nt,nt,nt,nt,nt,nt
O=C(CNc1cccc2ccccc12)c1ccc([N+](=O)[O-])cc1,-11,28*,?,-22,-8,1,56*,36*
COc1cccc(Cn2cc(COC(=O)NCCc3ccccc3)nn2)c1,5,nt,nt,nt,nt,nt,nt,nt
CC(=O)N1CCN(S(=O)(=O)c2cccc(C(=O)NC3CCCC(C)C3C)c2)CC1 (stereo not given),6,1,nt,nt,nt,4,nt,nt
CCCCN1CC(=O)N2[C@H](C[C@@]3(C)c4ccccc4N(S(=O)(=O)c4ccccc4)[C@@H]23)C1=O,-7,nt,nt,nt,nt,nt,nt,nt
CN(C)c1ccc(-c2ccnc3c2CC(C)(C(=O)NCc2ccccc2)O3)cc1 (stereo not given),14,49*,nt,nt,nt,15,-5,-4
COc1cccc(-c2nn(C)c3sc(C(=O)NCCCN(C)Cc4ccccc4)cc23)c1,-8,43*,2,-19,10,-1,112*,103*
Cc1cc(=O)oc2c3c4c(cc12)OCCN4CCC3,-24,76*,2,1,-17,6,66*,66*
CC[C@@H]1C(c2cccc(Cl)c2)=NN(c2ccc(Br)cc2)[C@H]1C(=O)N1CCOC1=O,nt,55*,0,-25,nt,15,60*,43*
COc1ccc(S(=O)(=O)NCCc2cn3nc(C)c(C)nc3n2)cc1F,-12,61*,0,-12,0,9,+,149*
O=C(NCC1CCN(C(=O)C(=O)c2cc3ccccc3o2)CC1)c1cc(C(F)(F)F)cc(C(F)(F)F)c1,-7,nt,nt,nt,nt,nt,nt,nt
COc1ccc(-n2nc(C(=O)NCC(=O)NCC3CCCO3)c3ccccc3c2=O)c(OC)c1 (stereo not given),1,1,-2,-26,-8,2,nt,nt
O=C1NC[C@H](CCCCN2CCN(CCC3CCCCC3)C(=O)C2=O)N(CCc2ccc(O)cc2)C1=O,1,nt,nt,nt,nt,nt,nt,nt
COc1ccccc1C(=O)NC(C)c1ccccc1 (stereo not given),8,1,1,-4,3,-2,nt,nt
C[C@H]1[C@@H](NCc2ccccc2)CC[C@@]23CCCN2C(=O)CCC[C@@H]13,1,nt,nt,nt,nt,nt,nt,nt
CN(C)c1cccc(CNC(=O)c2ccc3nc([C@@H]4O[C@H](CO)[C@H](O)[C@H](O)[C@H]4O)[nH]c3c2)c1,-4,2,nt,nt,nt,7,nt,nt
SMILES,PrPC TRFRET,Mtb FBA inh,PfHsp40 yeast,PrP UTR inh,BJeLR viability,GDH-TPI counter-1,Mtb FBA inh conf,GDH-TPI counter-2
O=C(Cc1cccs1)Nc1cccc(-c2nc3cc4ccccc4cc3[nH]2)c1,4,56*,77*,-127,16,22,-5,-4
Cc1ccc(S(=O)(=O)c2cc3c(=O)n4ccccc4nc3n(CC3CCCO3)c2=N)cc1C (stereo not given),-12,37*,-1,8,0,12,92*,63*
CCc1c(C)c2ccc(OCC(N)=O)cc2oc1=O,8,88*,0,-33,1,0,18,6
O=C1c2ccccc2NC(c2ccc(F)cc2)N1Cc1ccco1 (stereo not given),-5,49*,0,-21,3,16,85*,61*
COc1ccc([C@H]2OC(=O)C[C@@H]2C(=O)N2CCCCC2)cc1OC,-5,nt,nt,nt,nt,nt,nt,nt
CCCN1C(=O)c2ccccc2NC1c1ccc(Cl)c(Cl)c1 (stereo not given),2,60*,3,-4,9,9,104*,107*
CCC(=O)Nc1nnc(-c2cccs2)s1,1,27*,1,-8,-9,0,0,-4
COc1ccc(-c2nnc(-c3ccc(F)cc3)o2)cc1,-4,17,1,-41,5,7,nt,nt
CC(C)NC(=O)OC1CC2CC1[C@H]1CCCCN1C2=O (stereo not given in full),0,nt,nt,nt,nt,nt,nt,nt
COC(=O)[C@]12C[C@H](CC(=O)NCc3ccc(OC)c(OC)c3)C(=O)N(Cc3ccco3)C1=C[C@H](C(C)C)O[C@@H]2C1CC1,4,nt,nt,nt,nt,nt,nt,nt
Clc1ccccc1-c1nnc(-c2ccc3c(c2)OCO3)o1,2,33*,-1,-68,10,1,93*,63*
CC1(C)Oc2cc3oc(C(=O)O)cc(=O)c3cc2-c2ccccc21,5,95*,nt,nt,nt,19,19,6
CCC[C@H]1[C@@H](O)CC[C@@]23CCCN2C(=O)CCC[C@@H]13,-8,nt,nt,nt,nt,nt,nt,nt
COc1cc2nc(N3CCN(C(=O)[C@H]4COc5ccccc5O4)CC3)nc(N)c2cc1OC,-10,82*,0,-12,-6,3,63*,38*
